Test results published in PubChem BioAssay AID1508600 (Functional Genomics Laboratory (NCATS/FGL), 2020).
In all, about 53,000 sequences went through this assay and about 3,700 (7%) were called active.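 The calls were made as follows: active = gene knockdowns whose robust z-score for IL-1 alpha signal is at least 2 or at most -2, so actives lie on both sides; inactive = the rest.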 The sample as a whole holds a higher share of actives than the screen did.

Assay: Components of the Cytosolic LPS Sensing Pathway: Gene Identification via Genome-wide siRNA Screen
Conditions: RAW264.7 macrophages, IL-1a HTRF, actives lie on both sides, screened at 100 nM (by protocol), cells primed 5 h with Pam3CSK4 first
Text: Non-canonical inflammasome activation by cytosolic LPS is a critical component of the host response to Gram-negative bacterial infection, however we lack a comprehensive understanding of the cellular processes that control this pathway. Here we describe a genome-wide siRNA screen to identify genes regulating the mouse macrophage IL-1 alpha response to cytosolic LPS.
RAW264.7 cells were maintained in complete DMEM media, comprising DMEM with 4.5 g/L glucose, 10% FBS (Gemini Bio-Products, West Sacramento, CA), 2 mM Glutamine (Lonza) and 20 mM HEPES (Lonza), hereafter complete DMEM.
The RNAi screen was conducted in 384-well format using the Ambion Silencer Mouse Genome siRNA Library (#4391425), which consists of three unique, nonoverlapping, nonpooled siRNAs for each of 17,000 gene targets. siRNA reagents ([…]) were stamped into 384-well white flat-bottom microplates (Corning, 3570) using a Velocity11 VPrep liquid handling system (Agilent) integrated into a BioCel robotic platform (Agilent) in columns 1-22, leaving columns 23-24 empty for negative (Ambion, Negative control #1) and positive (mouse Casp4) controls, respectively. The median value of each plate's negative control column was used to normalize sample wells, and the positive control was used to assess transfection efficiency and assay performance.
Lipofectamine RNAiMAX Transfection Reagent ([…]; Invitrogen) was added in […] serum-free, antibiotic-free media to plate wells using a Thermo Scientific Matrix WellMate and Microplate Stacker. Plates were incubated for 45 min at room temperature to allow for the sufficient formation of siRNA-lipid complexes. Cells were seeded at a density of 1x10^4 cells per well in 20 microL media containing 20% (vol/vol) FBS without antibiotics. The final concentration of siRNA in each well was 100 nM. Cells were cultured for 48h at 37 degrees C in 5% CO2 before addition of […] of TLR ligand Pam3CSK4 for 5 hours. The medium was then removed, replaced with […] growth media and cell were transfected with […] of LipidA and TransIT-TKO (Mirus) for 24 hour. At the end of the LipidA treatment, […] of supernatant was transferred to a 384 Greiner Bio-one non-binding low volume plate and […] of IL-1a HTRF reagent (Cisbio, 62MIL1APEH) was added and incubated at room temperature overnight. The plates were read on an EnVision plate reader (PerkinElmer). Cell viability was measured by adding 20ul Cell Titer Glo to the original plate and running a luminescence read on the EnVision. The quantified IL-1a signal for each siRNA gene-targeted well was divided by the median of the negative control wells and multiplied by 100 to achieve a negative control normalized value for each well/siRNA. This normalized value was then used to generate a robust z-score by first taking the log of each value and then by subtracting the median and dividing by the […].

z-score, active:
CCCUUUGUGUGGAUUAUAUTT against Sp9 2.91
GGACAUGAGGACUGUAUCATT against Clec4g -3.2
GGGUUUAGAGACCCUGAGATT against Klc2 -2.09
GGUCAUGGAUGUCACAGAGTT against Mink1 -2.17
GCUUAGACAACGACAUUUCTT against Mcoln3 2.04
GCCCAUUGUAUGACUGCCGTT against Gfra2 3.21
GGUGCCCACUAACUUAGAATT against Tbx21 2.3
CCAUUUCCCAUUUCUGAAGTT against 1700001P01Rik -2.22
GGCAGGACAUUCUCAAAUCTT against Praf2 2.51
GCUAACGAAGGUAGUGUACTT against Gtpbp8 3.34
GGAAGUGGUGGAACUCCUGTT against Tmem215 -2.65
GGAUCCUUAAUCGAUACACTT against Gng3 2.38
GGACAAGAUGUUGAGUAUUTT against Plrg1 -2.23
GCUGGUUACUCCCAAGACGTT against Dlgap2 2.18
GUGAUGUGGCCAUGUCAAUTT against Olfr641 -2.61
CGACUACAAUGGGCUCAAGTT against Kifc3 -2.1
CGCCAAAAGUUCUUGCCAUTT against Olfr618 -2.02
GGAAAGAAGAUCGAUUACATT against Atp11c 2.22
GCUCCUCUCAGGUGUACGATT against B9d2 2.23
CGAUUGGUUGUUGUAGACATT against Abhd11 -2.56
GGAGUGAUCAUCUAUAAUUTT against Rnf133 2.12
GGUCACAGACAUUCCCGAATT against Atad2 -2.89

z-score, inactive:
GGAAUCGAAACCAAUGUGUTT against Il1rl2 -0.471
GCUAACCAUGUGACAAUAATT against Timm8a1 -1.39
GGCUGUGUAUUACUGCGCUTT against Vpreb2 -0.236
GGAGGAAGACAUUGUGUGUTT against Tnfrsf11b -0.309
GCGUAUGUACCGAUGGCAGTT against Mocs2 0.871
CCAGAGUUCUGGGAUUCCATT against Cyp2c66 -0.948
GCAUGUUAAGCCUUGUAUATT against Tnpo1 -1.67
GCACAUUGGGAUAGCUGCATT against Trim65 1.48
GCGAUAUGCCCUAACUGGATT against Mmp24 0.967
CCCAUCAUCUUCCCAUUCGTT against Olfr146 -0.204
UUGUCAUUCACUUGAUGAATT against H2bu2 0.238
GGGAACUUUUUUGAUGGGCTT against Psmb2 -1.13
GGUGGAAGGCUUUUUCUACTT against Olfr1104 1.63
GGUUUUCUAGUUUGAGUUUTT against Atp1b2 1.29
GGUAAACUUGACAAUAGGATT against Zc3h14 -0.512
GGACGUAGAAGUUUGGGAGTT against Nupl2 1.39
GGAUCCUCGGACUAAAAGUTT against Pnma1 -0.228
GGACGGUCUUGCCUUCUUCTT against Fam222a 0.901
GGAAAAGUUAGCGUGUAAUTT against Prkcz -1.66
CCUCAUUUCCAAACUCAAATT against Fbxw13 -0.491
GCCAGUGCUGGUUUGAAAUTT against Clip4 1.67
GGUUCAAGGUGAAGACUCCTT against Reg3b 0.793
GGUUUGAUGUUAGACAACGTT against Trim34a 0.652
GGUUUCUGUUUUGUCACACTT against Slc22a13b -0.535
GGCUCUUGCUUUAGUAUUCTT against Ly9 0.99
CCGACCAUCUGUGGAAAUATT against Samd5 0.227
GCCAAAGUAGCAUUAGUGATT against Dip2b -1.39
GGUUCUUAAUGCAUUCCCGTT against Cyp2d9 -0.786
CUCACAAGUCAAAGCCUACTT against Zfp182 0.121
CCUUAAACUUGGCCGAGGUTT against Trmt112 0.748
GGAGAUGGUUAUGUGGGAUTT against Tgoln2 0.879
GCCAAGCCAUCUCAUUAAATT against Wdr18 -0.724
GCUCCUAAAAAGGCUCUUUTT against H2ac18 -0.463
GUGGAAAUGUACUUCUCUGTT against Olfr257 0.435
GCAUUAAGCACGAGAAAAATT against Slc18a2 0.575
GCAGCUUAAGUUGCCCAAGTT against Aatk -0.27
GCAGAAGCCUGUGGGAUCUTT against Tex43 -0.102
GGAGUUUGUCUUCUCUUUCTT against Foxf1 0.0377
GCGAUUGAGCAGUGAAUAATT against Fam216b 1.06
GGCUGUGACUCUGGAUUUGTT against Bdh1 -0.985
GGGUGAAAAGCAUUUCUGUTT against Actrt3 0.583
CGUGCUGUAUGGCAAAGUUTT against Bst1 0.563
CCAAAGCUAAAACGGGUGGTT against Tppp3 0.597
GGAGCUAAGUGAUUUUAGATT against Mtf1 0.403
GGCAGCUUUGGAACAACUATT against Zc3h14 -0.477
GGUUGUUACCUUACUGUACTT against Olfr532 0.952
GGGUUUCUUACUGAAGAAATT against Mindy2 -1.43
GGAAAGAUCACUCUUGCAUTT against Pon1 -0.58
GGAAGAAAAGGGAUAUCAGTT against Xirp1 0.253
GGUUAUGAGGCUUAAUAAATT against Atxn7l1 0.965
GGAACGCAAGAACAGAAUGTT against Rps24 0.585
GGCAUCUAUACCAGUAAUATT against Mllt6 -0.562
GGCUUUGAUGUCAGCACUGTT against Ngrn 0.247
CGGUACAAGCUAGACCUCATT against Mettl26 0.493
GGUUAUAUCCAUGUGACACTT against Nkg7 -1.15
CCAAGUACCCUGAGAGUUUTT against Pnpla6 1.46
GGGUUUAUUUGGUCAAGAUTT against Mpc2 -0.349
CCAUACAAUAAGAGUGCUATT against Clec4a4 0.936
GGGCAGGUGGAUGUGGAAATT against Ryr2 0.546
GGGCUUACCGUAUAACUUUTT against Nptn 1.4
GCGGGAAUGAAGAAACACGTT against Eea1 0.801
CCAUUUCAGGCAUGAAGAATT against Tsga10 -1.13
GGAAUUAGAGACUGCGGAATT against Zfp821 0.422
GGAAAACUAACCAAAAUAGTT against F3 1.45
GGAUUUUUAGUGUUUGACATT against Rab39 -1.52
GGAGUACUUUGGAAUAGCATT against Frmd4a -0.467
GCCACUCAAAGUUCGAAGGTT against Tmem51 -0.515
GGUUACGAAAAGCUGCCUUTT against Ints14 -0.125
GCAGGCAUCAUCACGACAUTT against Gprc5c 0.402
GGCACUGCCAUUAACAAAATT against Nrip1 0.0122
CCAAAUAUGUACUUCAUGGTT against Adipor1 -0.147
GAUGGACAAACGGAAGUGCTT against Iapp 0.322
GCUGUGAUCUCAGUAUUCATT against Strbp 0.443
GGAAAGGUAAUGCAUCACATT against Rev3l -1.68
GCACCAAUCAAUGAGGAGATT against Was -0.785
CGUGAGAUCAUUGAUGUGGTT against Ankrd2 -1.16
GGUUCUAAUUAGAGAAACATT against Tcte1 0.461
CGUGGAAAUGUCUUAAAUCTT against Folh1 0.412
GGGUUCAAAUAGUUUACCUTT against Tmem33 0.156
GGUUAUACGCUUAGAUUUATT against Irx5 1.77
GCCGUGUGGUAAUAGUGUCTT against Dhrs13 0.442
GGUGGAGUUCGUGUUGAGCTT against Slc6a11 -0.527
CCUCAGAACAAAUGAAAAUTT against Nlk -0.62
GCUAAAUUACACAUUGACCTT against Vcam1 0.226
GGAAGACAACUGUUGUGGCTT against Dagla -0.54
GCAGAAUGUCACUAAGUGCTT against Sdcbp2 0.271
